Measurements from PubChem BioAssay (NCATS).
Inconclusive results are not listed. A call without a number means that no potency is given here. Active and inactive are the calls of the source. The call rests on the fitted dose curve; in most records, active means well fitted curve in the direction sought with a large enough effect; inconclusive means small, poorly fitted or top-dose-only effect, or another doubt; inactive means no such curve, though single readings can be large; an effect the other way counts as inactive or inconclusive. Starred links: 1 amine or outer side, 2 acyl side, 3 side chain; linkers in the order of their positions; H or OH if unused. Positions of bridges follow the written chain, without caps; N, C: chain ends. Non-standard residues stand in square brackets, D forms with d. Residues, ends and D or L forms follow the SMILES beside them. ξ: configuration not given here. *: point of attachment. X3 = C[C@@H](Oc1ccc([C@H](N[*:1])C(=O)[*:2])cc1)[C@]1(/C=C\C(=O)[*:3])CO1; d(aIle) = CC[C@H](C)[C@@H](N)C(=O)O; X2 = CC(C)[C@@H](O)C(C)C(=O)*; ξNMeF = CNC(Cc1ccccc1)C(=O)O; ξT = CC(O)C(N)C(=O)O; ξS = NC(CO)C(=O)O

Tests used:
[1] = HPAF-II 24hr Apoptosis Induction qHTS against the NCATS CANVASS Library (AID 1347356)
In short: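 Using an 11-point qHTS format, HPAF-II cells in DMEM/10% FBS received compounds for 24 h; doxorubicin titration as control. Caspase-3/7 activity quantified by DEVD-luciferase luminescence.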

[2] = HEK293 18hr Apoptosis Induction qHTS against the NCATS CANVASS Library (AID 1347357)
In short: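 Cells seeded at 500/well in DMEM + 10% FBS. Compounds pinned, 11 concentrations. 18 h, 37 degrees C/5% CO2. Caspase-Glo 3/7 added, 15 min RT dark, luminescence read.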

[3] = HPAF-II 12hr Apoptosis Induction qHTS against the NCATS CANVASS Library (AID 1347358)
In short: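 Twelve-hour compound exposure of HPAF-II cells in DMEM with 10% FBS, then luminescent Caspase-Glo 3/7 detection after 15 min at room temperature; doxorubicin control.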

[4] = HPAF-II 18hr Apoptosis Induction qHTS against the NCATS CANVASS Library (AID 1347360)
In short: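 Seed HPAF-II cells at 500/well in DMEM + 10% FBS, pin-transfer compounds, incubate 18 hours at 37 degrees C/5% CO2, add Caspase-Glo 3/7 reagent, wait 15 min, read luminescence.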

[5] = biological target: Luciferin 4-monooxygenase (Photinus pyralis) (UniProt P08659); experiment: Firefly luciferase counterscreen qHTS: Assay Interference Panel against the NCATS CANVASS Library (AID 1347363); further: series mostly up to about 57 µM
In short: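 Purified P. pyralis luciferase was added to compounds (11-point series) preincubated 15 min at room temperature with substrate containing 0.013 mM D-luciferin and 0.013 mM ATP; luminescence was read after 5 min.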

[6] = qHTS for ATAD5 Agonist screened against the NCATS CANVASS Library (AID 1347367);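 further: luciferase reporter driven by ATAD5 which rises upon DNA damage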; further: potency means the concentration at half of the fitted maximal effect
In short: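 HEK293T-ATAD5 luc reporter; 2000 cells/well; 5hr settle; cpd 11-pt qHTS; 16hr 37C 5% CO2 dark; viability by CellTiter-Fluor (AFC fluorescence); then luciferase luminescence, 30min RT.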

[7] = biological target: Nuclear receptor subfamily 1 group I member 3 (Homo sapiens) (UniProt Q14994); experiment: qHTS for Constitutive Androstane Receptor (CAR) Agonist screened against the NCATS CANVASS Library (AID 1347373);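 further: every well also contained 1.5 µM PK11195 alongside the test compound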; further: potency means the concentration at half of the fitted maximal effect
In short: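 In an 11-point concentration series, compounds were incubated 24hr with HepG2 cells carrying hCAR and a CYP2B6-2.2kb reporter, with PK11195 at 1.5uM final. A CellTiter-Fluor viability read preceded the ONE-Glo luminescence read.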

[8] = 10-beta competent E. coli microbial cell viability qHTS against the NCATS CANVASS Library (AID 1347376); further: series mostly up to about 46 µM
In short: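 Overnight 37C exposure of 10-beta E. coli (0.2 OD) to an 11-point concentration series; ATP-based luminescence after 20 min room-temperature reagent incubation; daunomycin as control.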

[9] = Inflammasome Signaling qHTS Counterscreen: IL-1-beta AlphaLISA counterscreen against the NCATS CANVASS Library (AID 1347381);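 further: cell-free check with purified IL-1β in medium and no THP-1 cells; series mostly up to about 57 µM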
In short: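 Here, no cellular stimulation occurs; compounds in an 11-point series meet 4 pg purified IL-1-beta directly. Bead-based AlphaLISA detection follows (1 h acceptor/antibody, then 30 min donor, dark, room temperature), with excitation at 680 nm.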

[10] = Cytotoxicity qHTS for assessment of Hepg2 cells membrane integrity screened against the NCATS CANVASS Library (AID 1347387)
In short: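 Membrane damage in HepG2 monolayers was estimated from released LDH, measured with CytoTox-ONE (ex 560/em 590 nm), after 5 hr treatment across 0.59 nM - 46 uM final.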

[11] = qHTS for activators of dead-cell proteases activity screened against the NCATS CANVASS Library (AID 1347392);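 further: luminescence from protease leaking out of membrane-damaged cells cleaving impermeant substrate; rising signal means more cytotoxicity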
In short: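 Cytotoxicity in HepG2 cells was assessed by released protease cleaving AAF-aminoluciferin, with luminescence as signal. Exposure lasted 5 h at 37C across an 11-point series.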

[12] = Redox Reaction Profiling qHTS: Assay Interference Panel against the NCATS CANVASS Library (AID 1347401); further: potency means the concentration at half of the fitted maximal effect
In short: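 Quantitative HTS over an 11-point series was run in HEPES pH 7.3 with 50 mM NaCl, 200 uM DTT and 5 uM resazurin. Initial and 15-min resorufin fluorescence readings were taken.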

Chain of Nuclear receptor subfamily 1 group I member 3 (Homo sapiens) (Q14994 whole entry, looked up): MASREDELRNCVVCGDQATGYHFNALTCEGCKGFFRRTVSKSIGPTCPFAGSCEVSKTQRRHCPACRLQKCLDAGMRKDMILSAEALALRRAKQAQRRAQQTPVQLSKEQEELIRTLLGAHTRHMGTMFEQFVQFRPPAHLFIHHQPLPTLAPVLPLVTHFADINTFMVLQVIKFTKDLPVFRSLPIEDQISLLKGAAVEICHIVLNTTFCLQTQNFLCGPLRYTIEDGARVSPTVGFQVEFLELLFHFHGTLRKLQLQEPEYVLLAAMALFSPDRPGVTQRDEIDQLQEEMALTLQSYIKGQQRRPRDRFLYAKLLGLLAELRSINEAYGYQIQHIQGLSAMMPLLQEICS
Chain of Luciferin 4-monooxygenase (Photinus pyralis) (P08659 whole entry, looked up): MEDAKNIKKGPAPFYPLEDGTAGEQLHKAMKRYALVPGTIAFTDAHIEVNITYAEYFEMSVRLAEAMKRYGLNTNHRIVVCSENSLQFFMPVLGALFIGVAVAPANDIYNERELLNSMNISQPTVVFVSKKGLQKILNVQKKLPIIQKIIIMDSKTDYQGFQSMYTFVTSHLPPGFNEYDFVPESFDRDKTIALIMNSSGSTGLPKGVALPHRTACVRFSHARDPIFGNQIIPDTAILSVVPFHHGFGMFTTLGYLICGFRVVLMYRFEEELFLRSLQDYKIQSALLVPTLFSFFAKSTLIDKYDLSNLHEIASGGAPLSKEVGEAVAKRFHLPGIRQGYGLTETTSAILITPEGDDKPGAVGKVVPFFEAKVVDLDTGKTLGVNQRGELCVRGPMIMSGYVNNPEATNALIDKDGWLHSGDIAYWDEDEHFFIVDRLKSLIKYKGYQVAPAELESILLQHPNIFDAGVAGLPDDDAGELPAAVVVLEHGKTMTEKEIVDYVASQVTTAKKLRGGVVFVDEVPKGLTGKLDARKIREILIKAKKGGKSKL

Row | SMILES | outcome [1] | outcome [2] | outcome [3] | outcome [4] | Potency [5] | Potency [6] | Potency [7] | outcome [8] | outcome [9] | outcome [10] | outcome [11] | Potency [12]
1 | C1=C2CCCN[C@H]2C2CC1[C@H]1CCCCN1C2 (some centres undefined) | inactive | inactive | inactive | inactive | inactive | inactive | inactive | inactive | inactive | inactive | inactive | inactive
2 | CCCC[C@@H](C)/C=C1/CN2CCC[C@H]2[C@@](C)(O)[C@@H]1O | inactive | inactive | inactive | inactive | inactive | inactive | inactive | inactive | inactive | inactive | inactive | inactive
3 | C=CC(C)(C)[C@@]12C[C@H]3C(=O)N/C(=C/c4cnc[nH]4)C(=O)N3[C@@H]1Nc1ccccc12 | inactive | inactive | inactive | inactive | inactive | inactive | inactive | inactive | inactive | inactive | inactive | inactive
4 | CC[C@H](C)[C@H]1NC(=O)[C@@H](NC(=O)C(C)[C@H](O)C(C)C)[C@@H](C)OC(=O)C2COC(=O)CNC(=O)/C=C\[C@]3(CO3)[C@@H](C)Oc3ccc(cc3)[C@H](NC1=O)C(=O)N(C)C(Cc1ccccc1)C(=O)NC(C(C)O)C(=O)N2 (some centres undefined) (X2-T[d(aIle)][X3][ξNMeF][ξT][ξS]; ester 1-C; linker 3-6 via G) | inactive | inactive | inactive | inactive | inactive | inactive | inactive | inactive | inactive | inactive | inactive | inactive
5 | C/C=C1/CN2CC[C@]34C(=C(C(=O)OC)[C@H]1C[C@H]23)Nc1ccccc14 | inactive | inactive | inactive | inactive | inactive | inactive | inactive | inactive | inactive | inactive | inactive | inactive
6 | C=C[C@H]1CN2CCc3c([nH]c4cccc(OC)c34)[C@@H]2C[C@@H]1/C(=C\OC)C(=O)OC | inactive | inactive | inactive | inactive | inactive | inactive | inactive | inactive | inactive | inactive | inactive | inactive
7 | CC(C)CC1C(=O)O[C@H](C(C)C)C(=O)N(C)C(CC(C)C)C(=O)O[C@@H](C(C)C)C(=O)N(C)C(CC(C)C)C(=O)O[C@H](C(C)C)C(=O)N(C)C(CC(C)C)C(=O)O[C@@H](C(C)C)C(=O)N1C (some centres undefined) | inactive | inactive | inactive | inactive | inactive | inactive | inactive | inactive | inactive | inactive | inactive | inactive
8 | O[C@H]1C=C[C@@]23CCN(Cc4cc5c(cc42)OCO5)[C@@H]3C1 | inactive | inactive | inactive | inactive | inactive | inactive | inactive | inactive | inactive | inactive | inactive | inactive
9 | COC1C(O)C(C)OC(OC2C(Oc3cccc4c(O)c5c(=O)oc6ccc(C)c7c(=O)oc(c34)c5c67)OC(C)C(O)C2O)C1O (centres undefined) | inactive | inactive | inactive | inactive | inactive | inactive | inactive | inactive | inactive | inactive | inactive | 2.15 µM (active)
10 | CO[C@H]1C[C@H](O[C@H]2[C@@H](O)C[C@H](O[C@H]3CC[C@]4(C=O)[C@H]5CC[C@]6(C)C(C7=CC(=O)OC7)CC[C@]6(O)[C@@H]5CC[C@]4(O)C3)O[C@@H]2C)O[C@H](C)[C@H]1O[C@H]1C[C@@H](OC)[C@@H](O[C@@H]2O[C@H](CO)[C@@H](O)[C@H](O)[C@H]2O)[C@@H](C)O1 (some centres undefined) | inactive | inactive | inactive | inactive | inactive | inactive | inactive | inactive | inactive | inactive | inactive | inactive
11 | CO[C@H]([C@@H](C)[C@H]1O[C@]1(C)C[C@H](C)/C=C/C=C(\C)[C@H]1O[C@@H](CC(=O)O)CC[C@@H]1C)[C@@H](C)O | inactive | inactive | inactive | inactive | inactive | 0.0467 µM (active) | 0.105 µM (active) | inactive | inactive | inactive | inactive | inactive
12 | CO[C@@]12c3c(C)cc(O)c4c(=O)occ(c34)C(=O)[C@@H]1[C@]13COC(=O)c4c(O)cc(C)c(c41)C(=O)[C@H]2[C@@H]3OC(C)=O | inactive | inactive | inactive | inactive | inactive | inactive | inactive | inactive | inactive | inactive | inactive | inactive
